Experimental data taken from ChEMBL document CHEMBL1961873, “Compounds: GSK PKIS; Assays: Nanosyn kinase panel” (2012).

How the values were obtained:
[1] = target: T1, Aurora kinase A (Homo sapiens) (UniProt O14965); settings: at 1 µM;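 also: values are mean percent inhibition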
T1 sequence (whole entry): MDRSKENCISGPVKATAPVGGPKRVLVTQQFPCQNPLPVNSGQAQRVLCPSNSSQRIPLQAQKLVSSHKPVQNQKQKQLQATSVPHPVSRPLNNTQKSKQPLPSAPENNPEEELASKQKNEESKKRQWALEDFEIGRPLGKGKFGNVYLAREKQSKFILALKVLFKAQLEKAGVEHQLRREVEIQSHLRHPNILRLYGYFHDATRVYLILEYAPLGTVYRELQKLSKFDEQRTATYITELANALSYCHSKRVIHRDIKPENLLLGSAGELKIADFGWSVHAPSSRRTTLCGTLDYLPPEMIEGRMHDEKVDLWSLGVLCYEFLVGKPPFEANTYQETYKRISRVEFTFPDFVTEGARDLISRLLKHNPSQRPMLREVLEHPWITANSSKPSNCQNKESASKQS

[2] = target: Aurora kinase B (Homo sapiens) (UniProt Q96GD4); settings: at 0.1 µM
Sequence of Aurora kinase B (Homo sapiens) (Q96GD4 whole entry): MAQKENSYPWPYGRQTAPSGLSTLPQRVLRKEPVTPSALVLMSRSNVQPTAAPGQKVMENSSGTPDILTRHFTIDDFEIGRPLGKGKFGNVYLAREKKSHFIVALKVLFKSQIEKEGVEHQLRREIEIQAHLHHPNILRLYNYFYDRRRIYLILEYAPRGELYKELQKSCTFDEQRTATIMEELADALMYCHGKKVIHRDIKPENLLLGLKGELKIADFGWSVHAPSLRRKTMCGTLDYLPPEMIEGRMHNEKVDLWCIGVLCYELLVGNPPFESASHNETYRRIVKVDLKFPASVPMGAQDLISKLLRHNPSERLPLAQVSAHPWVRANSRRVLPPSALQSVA

[3] = target: Aurora kinase B (Homo sapiens) (UniProt Q96GD4); settings: at 1 µM
[4] = target: T2, Aurora kinase C (Homo sapiens) (UniProt Q9UQB9); settings: at 0.1 µM
T2 sequence (whole entry): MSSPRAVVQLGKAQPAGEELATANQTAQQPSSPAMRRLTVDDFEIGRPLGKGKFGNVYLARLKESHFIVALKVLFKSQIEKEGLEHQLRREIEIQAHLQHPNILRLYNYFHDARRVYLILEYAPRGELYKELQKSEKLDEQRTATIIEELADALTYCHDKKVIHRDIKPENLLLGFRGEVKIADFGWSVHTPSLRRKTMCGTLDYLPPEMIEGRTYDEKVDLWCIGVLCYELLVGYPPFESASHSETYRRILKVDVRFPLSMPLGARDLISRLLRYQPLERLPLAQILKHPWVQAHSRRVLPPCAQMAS

[5] = target: T2, Aurora kinase C (Homo sapiens); settings: at 1 µM
[6] = target: Serine/threonine-protein kinase 10 (Homo sapiens) (UniProt O94804); settings: at 0.1 µM
Sequence of Serine/threonine-protein kinase 10 (Homo sapiens) (O94804 whole entry, looked up): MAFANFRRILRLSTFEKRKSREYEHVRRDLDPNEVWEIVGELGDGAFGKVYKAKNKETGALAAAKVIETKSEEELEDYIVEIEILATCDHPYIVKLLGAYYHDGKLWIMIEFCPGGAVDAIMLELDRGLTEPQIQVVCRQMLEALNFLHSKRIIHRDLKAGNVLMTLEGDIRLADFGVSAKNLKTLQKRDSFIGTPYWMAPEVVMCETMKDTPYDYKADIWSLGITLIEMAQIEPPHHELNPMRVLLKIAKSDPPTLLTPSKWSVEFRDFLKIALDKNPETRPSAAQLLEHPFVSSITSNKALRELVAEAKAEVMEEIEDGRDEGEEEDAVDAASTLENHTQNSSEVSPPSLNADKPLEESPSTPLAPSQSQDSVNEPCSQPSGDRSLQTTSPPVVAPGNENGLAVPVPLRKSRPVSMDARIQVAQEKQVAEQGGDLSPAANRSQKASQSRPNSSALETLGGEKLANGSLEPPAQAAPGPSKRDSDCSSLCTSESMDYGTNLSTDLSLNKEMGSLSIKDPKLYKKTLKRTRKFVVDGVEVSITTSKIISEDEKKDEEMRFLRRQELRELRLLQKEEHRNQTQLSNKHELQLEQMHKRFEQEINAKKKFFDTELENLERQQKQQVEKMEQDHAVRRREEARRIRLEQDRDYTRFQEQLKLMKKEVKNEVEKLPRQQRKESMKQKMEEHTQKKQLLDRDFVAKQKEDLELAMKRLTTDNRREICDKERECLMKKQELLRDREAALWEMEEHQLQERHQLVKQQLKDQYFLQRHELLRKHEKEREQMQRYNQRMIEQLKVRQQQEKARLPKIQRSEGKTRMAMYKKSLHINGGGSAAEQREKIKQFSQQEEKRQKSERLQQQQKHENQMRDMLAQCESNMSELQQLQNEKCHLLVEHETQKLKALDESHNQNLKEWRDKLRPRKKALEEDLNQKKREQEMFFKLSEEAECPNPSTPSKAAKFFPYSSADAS

[7] = target: Serine/threonine-protein kinase 10 (Homo sapiens) (UniProt O94804); settings: at 1 µM
[8] = target: T3, Mitogen-activated protein kinase kinase kinase kinase 2 (Homo sapiens) (UniProt Q12851); settings: at 0.1 µM
T3 sequence (whole entry): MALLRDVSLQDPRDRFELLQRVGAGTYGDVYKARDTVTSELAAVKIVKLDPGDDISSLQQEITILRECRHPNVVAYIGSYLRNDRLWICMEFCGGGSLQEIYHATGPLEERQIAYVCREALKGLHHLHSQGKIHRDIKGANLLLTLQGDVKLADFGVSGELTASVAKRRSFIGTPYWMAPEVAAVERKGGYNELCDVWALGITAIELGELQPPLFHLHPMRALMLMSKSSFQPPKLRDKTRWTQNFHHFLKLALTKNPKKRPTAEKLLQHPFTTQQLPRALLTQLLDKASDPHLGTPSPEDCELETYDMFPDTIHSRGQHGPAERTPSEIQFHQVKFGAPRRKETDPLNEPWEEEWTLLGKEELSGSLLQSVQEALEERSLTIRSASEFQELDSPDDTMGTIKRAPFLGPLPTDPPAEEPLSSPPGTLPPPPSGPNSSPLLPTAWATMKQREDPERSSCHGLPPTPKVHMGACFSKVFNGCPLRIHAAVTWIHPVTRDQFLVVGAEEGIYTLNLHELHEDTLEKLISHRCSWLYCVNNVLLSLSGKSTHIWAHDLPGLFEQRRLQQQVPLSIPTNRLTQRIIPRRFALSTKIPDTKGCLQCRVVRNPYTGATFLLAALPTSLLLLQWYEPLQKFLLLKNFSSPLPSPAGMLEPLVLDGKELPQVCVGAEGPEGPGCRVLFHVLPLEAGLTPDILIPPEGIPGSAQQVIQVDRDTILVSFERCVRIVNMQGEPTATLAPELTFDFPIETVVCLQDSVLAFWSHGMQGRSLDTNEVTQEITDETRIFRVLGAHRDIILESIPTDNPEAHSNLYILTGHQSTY

[9] = target: T3, Mitogen-activated protein kinase kinase kinase kinase 2 (Homo sapiens); settings: at 1 µM
[10] = target: Mitogen-activated protein kinase kinase kinase kinase 4 (Homo sapiens) (UniProt O95819); settings: at 0.1 µM
Sequence of Mitogen-activated protein kinase kinase kinase kinase 4 (Homo sapiens) (O95819 2-1239 limits assumed): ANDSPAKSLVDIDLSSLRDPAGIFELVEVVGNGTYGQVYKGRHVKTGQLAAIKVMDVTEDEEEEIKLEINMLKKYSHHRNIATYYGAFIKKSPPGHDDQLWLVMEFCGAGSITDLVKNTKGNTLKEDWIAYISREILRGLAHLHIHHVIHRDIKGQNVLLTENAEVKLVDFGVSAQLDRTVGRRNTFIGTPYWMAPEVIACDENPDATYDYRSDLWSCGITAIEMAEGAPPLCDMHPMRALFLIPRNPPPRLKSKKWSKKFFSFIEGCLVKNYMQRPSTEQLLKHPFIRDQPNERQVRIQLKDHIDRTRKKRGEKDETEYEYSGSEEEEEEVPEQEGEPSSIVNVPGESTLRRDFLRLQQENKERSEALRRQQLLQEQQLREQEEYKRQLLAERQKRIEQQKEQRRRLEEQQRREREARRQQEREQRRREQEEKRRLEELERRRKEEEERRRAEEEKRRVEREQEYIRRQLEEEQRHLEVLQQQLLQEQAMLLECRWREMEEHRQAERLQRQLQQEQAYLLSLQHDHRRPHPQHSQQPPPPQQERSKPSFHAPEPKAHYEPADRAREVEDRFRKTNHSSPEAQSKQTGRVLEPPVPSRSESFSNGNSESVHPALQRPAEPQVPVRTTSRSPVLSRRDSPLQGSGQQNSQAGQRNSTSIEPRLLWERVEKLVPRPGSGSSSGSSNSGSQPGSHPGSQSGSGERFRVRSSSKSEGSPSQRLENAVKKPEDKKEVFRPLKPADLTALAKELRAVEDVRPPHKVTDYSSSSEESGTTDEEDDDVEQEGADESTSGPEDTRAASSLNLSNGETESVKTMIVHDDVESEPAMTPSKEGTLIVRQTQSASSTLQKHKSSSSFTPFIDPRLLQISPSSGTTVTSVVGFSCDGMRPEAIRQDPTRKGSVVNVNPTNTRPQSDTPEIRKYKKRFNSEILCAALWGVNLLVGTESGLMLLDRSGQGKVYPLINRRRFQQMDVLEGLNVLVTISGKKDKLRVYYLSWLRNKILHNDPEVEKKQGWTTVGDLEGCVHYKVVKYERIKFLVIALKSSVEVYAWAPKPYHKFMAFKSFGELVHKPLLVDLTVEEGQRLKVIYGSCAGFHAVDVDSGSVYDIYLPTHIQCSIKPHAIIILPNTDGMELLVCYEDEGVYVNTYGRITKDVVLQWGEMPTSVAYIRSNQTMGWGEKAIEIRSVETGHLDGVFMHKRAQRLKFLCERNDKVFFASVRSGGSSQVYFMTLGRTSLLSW

[11] = target: Mitogen-activated protein kinase kinase kinase kinase 4 (Homo sapiens) (UniProt O95819); settings: at 1 µM
[12] = target: Dual specificity mitogen-activated protein kinase kinase 1 (Homo sapiens) (UniProt Q02750); settings: at 0.1 µM
Sequence of Dual specificity mitogen-activated protein kinase kinase 1 (Homo sapiens) (Q02750 whole entry): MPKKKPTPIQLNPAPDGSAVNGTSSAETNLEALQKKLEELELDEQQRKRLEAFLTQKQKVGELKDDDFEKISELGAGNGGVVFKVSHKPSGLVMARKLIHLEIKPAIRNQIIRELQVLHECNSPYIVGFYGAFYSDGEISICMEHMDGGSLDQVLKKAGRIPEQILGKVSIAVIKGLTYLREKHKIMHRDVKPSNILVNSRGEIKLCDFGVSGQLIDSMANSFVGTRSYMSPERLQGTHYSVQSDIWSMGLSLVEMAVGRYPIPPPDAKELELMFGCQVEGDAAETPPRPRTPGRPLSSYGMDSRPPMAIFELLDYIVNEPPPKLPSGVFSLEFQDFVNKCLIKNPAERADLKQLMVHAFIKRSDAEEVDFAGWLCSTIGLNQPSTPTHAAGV

[13] = target: Dual specificity mitogen-activated protein kinase kinase 1 (Homo sapiens) (UniProt Q02750); settings: at 1 µM
[14] = target: Misshapen-like kinase 1 (Homo sapiens) (UniProt Q8N4C8); settings: at 0.1 µM
Sequence of Misshapen-like kinase 1 (Homo sapiens) (Q8N4C8 whole entry, looked up): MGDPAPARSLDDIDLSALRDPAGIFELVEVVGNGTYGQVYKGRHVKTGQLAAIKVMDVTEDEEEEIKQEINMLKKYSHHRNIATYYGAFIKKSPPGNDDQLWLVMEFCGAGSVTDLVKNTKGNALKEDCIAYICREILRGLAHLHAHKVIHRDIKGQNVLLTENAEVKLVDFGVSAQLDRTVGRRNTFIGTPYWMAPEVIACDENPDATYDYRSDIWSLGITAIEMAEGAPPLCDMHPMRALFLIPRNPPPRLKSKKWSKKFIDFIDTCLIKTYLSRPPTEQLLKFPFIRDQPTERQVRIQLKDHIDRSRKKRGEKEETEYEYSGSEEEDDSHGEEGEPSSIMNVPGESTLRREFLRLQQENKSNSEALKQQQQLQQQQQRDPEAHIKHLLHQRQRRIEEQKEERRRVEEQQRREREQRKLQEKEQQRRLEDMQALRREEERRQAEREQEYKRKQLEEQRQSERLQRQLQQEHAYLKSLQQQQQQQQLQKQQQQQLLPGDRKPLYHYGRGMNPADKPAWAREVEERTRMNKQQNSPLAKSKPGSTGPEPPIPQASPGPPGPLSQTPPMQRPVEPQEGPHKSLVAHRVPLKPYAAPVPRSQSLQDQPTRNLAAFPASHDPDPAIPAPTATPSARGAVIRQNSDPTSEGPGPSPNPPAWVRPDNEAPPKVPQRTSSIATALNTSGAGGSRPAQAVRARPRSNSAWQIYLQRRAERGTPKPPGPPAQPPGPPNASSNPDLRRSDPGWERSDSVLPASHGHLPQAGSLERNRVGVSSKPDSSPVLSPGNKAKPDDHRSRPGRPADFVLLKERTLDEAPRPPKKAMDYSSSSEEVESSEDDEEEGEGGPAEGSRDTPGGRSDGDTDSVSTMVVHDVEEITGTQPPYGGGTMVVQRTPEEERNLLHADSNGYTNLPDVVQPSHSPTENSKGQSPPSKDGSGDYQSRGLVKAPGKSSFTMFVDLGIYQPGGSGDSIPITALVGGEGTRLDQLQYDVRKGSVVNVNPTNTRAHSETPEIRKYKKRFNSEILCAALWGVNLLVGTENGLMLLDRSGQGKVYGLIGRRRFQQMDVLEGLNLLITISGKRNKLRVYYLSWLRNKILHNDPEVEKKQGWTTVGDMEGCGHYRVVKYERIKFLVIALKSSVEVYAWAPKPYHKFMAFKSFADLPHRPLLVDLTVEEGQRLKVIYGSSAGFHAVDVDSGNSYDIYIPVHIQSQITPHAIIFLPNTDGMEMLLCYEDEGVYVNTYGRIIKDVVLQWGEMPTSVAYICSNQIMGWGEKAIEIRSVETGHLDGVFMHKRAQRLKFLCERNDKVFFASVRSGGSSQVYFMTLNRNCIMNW

[15] = target: Misshapen-like kinase 1 (Homo sapiens) (UniProt Q8N4C8); settings: at 1 µM
[16] = target: T4, Serine/threonine-protein kinase 4 (Homo sapiens) (UniProt Q13043); settings: at 0.1 µM
T4 sequence (whole entry): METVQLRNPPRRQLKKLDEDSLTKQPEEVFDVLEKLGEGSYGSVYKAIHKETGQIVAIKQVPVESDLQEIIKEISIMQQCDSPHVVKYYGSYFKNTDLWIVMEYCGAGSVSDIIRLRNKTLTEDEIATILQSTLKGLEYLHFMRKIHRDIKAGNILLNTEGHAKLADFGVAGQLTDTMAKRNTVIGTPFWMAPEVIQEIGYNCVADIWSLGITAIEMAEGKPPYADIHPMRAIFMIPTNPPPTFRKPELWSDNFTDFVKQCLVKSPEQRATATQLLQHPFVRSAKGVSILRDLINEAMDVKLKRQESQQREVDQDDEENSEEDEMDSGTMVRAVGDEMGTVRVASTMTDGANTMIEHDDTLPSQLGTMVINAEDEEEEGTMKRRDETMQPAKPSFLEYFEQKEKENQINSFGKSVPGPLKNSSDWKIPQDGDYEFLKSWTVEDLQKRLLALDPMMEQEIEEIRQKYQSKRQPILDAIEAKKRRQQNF

[17] = target: T4, Serine/threonine-protein kinase 4 (Homo sapiens); settings: at 1 µM
[18] = target: T5, Serine/threonine-protein kinase 3 (Homo sapiens) (UniProt Q13188); settings: at 0.1 µM
T5 sequence (whole entry): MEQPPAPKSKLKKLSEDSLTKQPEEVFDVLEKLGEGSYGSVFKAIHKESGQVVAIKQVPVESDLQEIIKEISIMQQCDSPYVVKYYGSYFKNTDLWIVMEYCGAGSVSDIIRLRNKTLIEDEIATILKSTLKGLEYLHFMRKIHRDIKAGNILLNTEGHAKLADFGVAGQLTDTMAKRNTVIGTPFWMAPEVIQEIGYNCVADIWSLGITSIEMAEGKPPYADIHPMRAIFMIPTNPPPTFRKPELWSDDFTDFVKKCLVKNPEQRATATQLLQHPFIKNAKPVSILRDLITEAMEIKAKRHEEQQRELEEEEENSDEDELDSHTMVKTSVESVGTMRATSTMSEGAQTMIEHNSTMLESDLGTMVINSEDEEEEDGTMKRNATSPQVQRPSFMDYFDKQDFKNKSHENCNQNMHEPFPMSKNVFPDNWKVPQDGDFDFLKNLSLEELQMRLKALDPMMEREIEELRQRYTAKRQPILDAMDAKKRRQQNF

[19] = target: T5, Serine/threonine-protein kinase 3 (Homo sapiens); settings: at 1 µM
[20] = target: Serine/threonine-protein kinase 26 (Homo sapiens) (UniProt Q9P289); settings: at 0.1 µM
Sequence of Serine/threonine-protein kinase 26 (Homo sapiens) (Q9P289 2-416 limits assumed): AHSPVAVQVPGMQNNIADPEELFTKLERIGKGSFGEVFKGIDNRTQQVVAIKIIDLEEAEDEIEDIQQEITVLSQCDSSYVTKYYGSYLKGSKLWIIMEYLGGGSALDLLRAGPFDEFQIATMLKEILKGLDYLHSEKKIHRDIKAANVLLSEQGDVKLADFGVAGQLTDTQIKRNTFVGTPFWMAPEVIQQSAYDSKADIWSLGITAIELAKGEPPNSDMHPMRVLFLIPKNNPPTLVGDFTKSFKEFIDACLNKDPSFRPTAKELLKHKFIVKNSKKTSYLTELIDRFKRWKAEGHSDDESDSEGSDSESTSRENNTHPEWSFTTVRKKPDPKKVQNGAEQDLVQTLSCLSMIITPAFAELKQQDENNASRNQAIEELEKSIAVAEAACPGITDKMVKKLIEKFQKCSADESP

| Structure (SMILES) | inhibition [1] | inhibition [2] | inhibition [3] | inhibition [4] | inhibition [5] | inhibition [6] | inhibition [7] | inhibition [8] | inhibition [9] | inhibition [10] | inhibition [11] | inhibition [12] | inhibition [13] | inhibition [14] | inhibition [15] | inhibition [16] | inhibition [17] | inhibition [18] | inhibition [19] | inhibition [20] |
| --- | --- | --- | --- | --- | --- | --- | --- | --- | --- | --- | --- | --- | --- | --- | --- | --- | --- | --- | --- | --- |
| O=C1NC(=O)C(c2ccc(Cl)cc2)=C1Nc1ccc(Cl)c(C(=O)O)c1 | 4.76% | -0.14% | 2.81% | -1.78% | -3.59% | -1.94% | -1.03% | 0.42% | 2.85% | -1.56% | 0.73% | -2.44% | -3.36% | -0.82% | -0.69% | -1.86% | -3.6% | -2.71% | -2.5% | -0.06% |
| NCc1ccc(-c2nc(-c3ccc(Cl)c(O)c3)c(-c3ccncc3)[nH]2)cc1 | 9.73% | 1.17% | 6.56% | 1.89% | 5.03% | 1.42% | 23.7% | 3.14% | 4.41% | 4.02% | 17.2% | 0.8% | 2.23% | 4.99% | 14.1% | 0.18% | 0.25% | -1% | -1.23% | 0.12% |
| CCn1c(-c2nonc2N)nc2ccncc21 | 6.98% | 0.79% | 3.04% | 0.9% | 6.04% | 2.02% | 4.14% | 1.41% | 3.01% | 2.18% | 3.87% | 2.48% | 1.41% | 3.12% | 3.29% | 2.91% | 1.83% | 3.05% | 1.74% | 1.67% |
| [O-][S+]1CCN(Cc2ccc(-c3ccc4ncnc(Nc5ccc(OCc6ccccc6)c(F)c5)c4c3)o2)CC1 | 5.78% | 1.65% | 4.29% | 0.94% | 7.34% | 2.71% | 6.62% | 0.36% | 1.57% | 3.5% | -0.28% | 2.4% | 3.03% | 4.17% | 1.42% | 2.61% | 2.36% | 2.82% | 3.06% | -0.81% |
| CN1CCC(C(=O)Nc2n[nH]c3nnc(-c4ccccc4)cc23)CC1 | 8.78% | 3.81% | 9.47% | 4.39% | -2.07% | 8.49% | 9.99% | 0.73% | 3.35% | 6.6% | 14.1% | 6.89% | 5.56% | 6.64% | 14.6% | 4.72% | 13% | 5.88% | 9.3% | -0.64% |
| CCn1c(-c2nonc2N)nc2cnc(Oc3cccc(NC(=O)c4ccc(OCCN5CCOCC5)cc4)c3)cc21 | 43% | 2.17% | 8.22% | 1.52% | 4.33% | 3.13% | 9.94% | 0.13% | -1.08% | 6.11% | 13.2% | 3.5% | 3.8% | 6.17% | 12.5% | 2.14% | 3.43% | 2.3% | 3.84% | -1.24% |
| COc1ccc(-c2ccncc2)cc1C(N)=O | 4.17% | 5.11% | 7.24% | 1.6% | 5.22% | 8.76% | 12.9% | 0.72% | 3.34% | 4.28% | 11.4% | 4.89% | 4.05% | 6.61% | 8.92% | 3.27% | 7.82% | 4.87% | 6.68% | -1.91% |
